Screening data: PubChem BioAssay, The Scripps Research Institute Molecular Screening Center
Sampled rows, rich in hits. Any-hit rate of the full collection: about 2%.
TCR CD3 inh = inhibitors of human TCR-CD3 interaction, primary screen, biochemical, fluorescence, TAMRA-labeled TCR probe | T-cell receptor (TCR) | inhibition, % at 9.4 µM | actives 0.37% (n = 360,000) | AID 651800, 2012; in the data active = inhibition above about 19%;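 note: recombinant mutant TCR 2C K166C tagged with TAMRA read by polarization; 0% = receptor in buffer alone and 100% = receptor with positive control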
MBD2 DNA inh = inhibitors of MBD2 binding to methylated DNA, primary screen, biochemical, TR-FRET, DNA-binding domain, human | Methyl-CpG-binding domain protein 2 (Homo sapiens), Q9UBB5 | MBD2 binding to methylated oligonucleotide | inhibition, % at 4.4 µM | actives 0.31% (n = 370,000) | AID 686964, 2013; in the data active = inhibition above about 13%
UHRF1 binding = UHRF1 methylated DNA binding inhibitors, primary screen, counter-screen for MBD2 inhibitor project, biochemical, TR-FRET, human UHRF1, single concentration; inhibition, % at 4.4 µM; AID 687016, 2013; UHRF1 binding to methylated oligo; E3 ubiquitin-protein ligase UHRF1 (Homo sapiens), Q96T88; actives 0.75% (n = 370,000); in the data active = inhibition above about 21%;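 note: UHRF1 SRA domain binding a hemimethylated CpG hairpin DNA probe; 0% = median of test compound wells and 100% = reference inhibitor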
Rin1 Abl inh = inhibitors of Rin1-Abl protein binding, primary screen, biochemical, TR-FRET. inhibition, % at 7.35 µM. Tyrosine-protein kinase ABL1 (Homo sapiens) + Ras and Rab interactor 1 (Homo sapiens), …. actives 0.4% (n = 360,000). AID 588664, 2011; in the data active = inhibition above about 5%, passing the limit was not always enough
Target sequence (P00519 whole entry, looked up): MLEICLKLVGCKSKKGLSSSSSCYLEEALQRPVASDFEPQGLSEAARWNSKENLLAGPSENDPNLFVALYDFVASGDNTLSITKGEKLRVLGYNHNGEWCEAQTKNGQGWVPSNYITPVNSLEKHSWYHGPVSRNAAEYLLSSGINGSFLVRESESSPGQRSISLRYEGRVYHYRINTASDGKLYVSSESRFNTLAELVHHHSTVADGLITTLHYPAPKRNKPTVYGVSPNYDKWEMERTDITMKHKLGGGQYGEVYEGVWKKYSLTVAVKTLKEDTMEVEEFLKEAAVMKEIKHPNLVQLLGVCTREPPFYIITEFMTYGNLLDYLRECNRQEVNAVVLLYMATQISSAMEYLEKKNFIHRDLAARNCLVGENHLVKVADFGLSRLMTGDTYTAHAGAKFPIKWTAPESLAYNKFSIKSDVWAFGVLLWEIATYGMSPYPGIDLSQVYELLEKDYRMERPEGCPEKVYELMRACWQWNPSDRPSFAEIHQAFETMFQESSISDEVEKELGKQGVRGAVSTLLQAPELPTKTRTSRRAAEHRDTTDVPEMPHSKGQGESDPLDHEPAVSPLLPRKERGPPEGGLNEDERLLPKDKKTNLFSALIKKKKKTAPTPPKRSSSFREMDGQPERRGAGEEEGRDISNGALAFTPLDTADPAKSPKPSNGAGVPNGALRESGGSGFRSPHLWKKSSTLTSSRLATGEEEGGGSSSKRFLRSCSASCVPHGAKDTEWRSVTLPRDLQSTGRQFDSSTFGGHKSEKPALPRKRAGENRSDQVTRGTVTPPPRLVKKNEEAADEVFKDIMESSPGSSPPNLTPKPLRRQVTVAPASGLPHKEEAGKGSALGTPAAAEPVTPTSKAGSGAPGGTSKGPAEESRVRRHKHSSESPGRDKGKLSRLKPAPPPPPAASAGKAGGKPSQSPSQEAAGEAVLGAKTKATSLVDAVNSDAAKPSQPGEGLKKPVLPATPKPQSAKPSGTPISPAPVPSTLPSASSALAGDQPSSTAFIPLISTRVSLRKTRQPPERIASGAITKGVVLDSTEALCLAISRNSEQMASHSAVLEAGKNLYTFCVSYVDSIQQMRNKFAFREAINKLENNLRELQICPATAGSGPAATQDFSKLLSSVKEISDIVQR
Target sequence (Q13671 whole entry, looked up): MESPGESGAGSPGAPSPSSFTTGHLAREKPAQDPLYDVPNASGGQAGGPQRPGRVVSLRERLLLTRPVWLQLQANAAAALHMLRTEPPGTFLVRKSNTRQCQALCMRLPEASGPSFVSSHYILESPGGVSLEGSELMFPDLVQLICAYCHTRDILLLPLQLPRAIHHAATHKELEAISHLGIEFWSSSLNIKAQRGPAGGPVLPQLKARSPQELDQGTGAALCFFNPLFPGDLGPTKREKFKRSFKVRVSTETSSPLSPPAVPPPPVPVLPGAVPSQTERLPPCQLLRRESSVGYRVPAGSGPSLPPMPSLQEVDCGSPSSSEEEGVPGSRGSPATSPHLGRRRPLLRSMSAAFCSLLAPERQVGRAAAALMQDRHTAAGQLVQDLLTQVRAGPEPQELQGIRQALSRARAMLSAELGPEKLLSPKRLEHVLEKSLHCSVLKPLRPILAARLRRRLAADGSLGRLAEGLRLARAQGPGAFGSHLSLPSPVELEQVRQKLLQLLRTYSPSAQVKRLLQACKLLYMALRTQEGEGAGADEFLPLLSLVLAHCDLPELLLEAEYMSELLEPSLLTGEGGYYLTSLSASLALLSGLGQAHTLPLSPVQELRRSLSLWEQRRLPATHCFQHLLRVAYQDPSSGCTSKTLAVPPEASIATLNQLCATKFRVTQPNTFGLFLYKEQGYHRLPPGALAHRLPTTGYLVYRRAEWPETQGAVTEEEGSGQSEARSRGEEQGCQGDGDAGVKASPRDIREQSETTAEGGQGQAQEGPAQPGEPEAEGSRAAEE
LEDGF integ inh = blockers of LEDGF/p75-dependent integrase strand transfer – biochemical, TR-FRET, high throughput, primary screen; AID 743269, 2014; actives 0.64% (n = 370,000); HIV-1 integrase (with human LEDGF/p75); inhibition, % at 3.7 µM; TR-FRET IN-LEDGF/p75 DNA integration, Eu/Cy5;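 active = inhibition above the screen-wide mean plus 3 SD, cut at about 13% in these data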;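 note: signal is the Cy5 over europium emission ratio at 671 and 618 nm; 0% = plate median of compound wells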
The depositor's hits bear a star; nt = not tested or not shown.

SMILES	TCR CD3 inh	MBD2 DNA inh	UHRF1 binding	Rin1 Abl inh	LEDGF integ inh
N#CCC(=O)N/N=C/c1cc(-c2ccccc2)n(-c2ccc(Cl)cc2)c1-c1ccccc1	1.4	6.7	37.9*	nt	-3.4
COCCn1c(SCC(=O)NC(=O)NC2CCCC2)nc2ccccc2c1=O	11.2	-1.6	-1.4	-1.4	1.9
CNC(=O)CN(c1cc(C)ccc1OC)S(=O)(=O)c1ccc(C)cc1	12.0	6.2	41.5*	3.1	2.1
CCN(CCn1cccn1)C(=O)c1cc(COc2cc(C)ccc2C)on1	4.4	-0.8	30.7*	0.8	1.2
Cc1ccc(C)c(N(CC(=O)NC(C)C)C(=O)CCC(=O)Nc2ccccn2)c1	-2.1	3.7	1.7	-1.2	1.4
O=C(NCc1ccccc1)[C@@H]1CCCN1C(=O)[C@H]1CCCN1C(=O)c1cc(F)cc(F)c1	9.3	0.1	0.3	nt	-4.6
NC(=O)CSc1nnc(-c2ccc(S(=O)(=O)N3CCCCC3)cc2)n1-c1ccccc1	-3.8	4.4	40.4*	0.7	-0.9
CC1CCCN(Cc2c(O)ccc3c2O/C(=C\c2ccco2)C3=O)C1 (stereo not drawn)	5.9	5.8	14.4	1.1	29.0*
O=C(CSc1nc2scc(-c3ccco3)c2c(=O)n1-c1ccccc1)N1CCOCC1	6.8	3.0	-3.1	-9.4	2.1
COc1ccc(CNC(=O)c2cccc3c2C(=O)N(Cc2cccnc2)C3)cc1	3.6	0.3	0.5	4.2	0.6
Nc1nc(Cn2nnc(-c3ccccc3Cl)n2)nc(N2CCOCC2)n1	0.1	-0.3	28.8*	-1.6	-1.0
CCOC(=O)N1CCN(C(=O)C[C@H]2C[C@@]3(C(=O)OC)C(=C[C@H](C(C)C)O[C@@H]3C3CC3)N(Cc3ccc(Cl)cc3Cl)C2=O)CC1	nt	-6.3	0.9	nt	8.6
N#CCC(=O)Nc1ccc(C(=O)Nc2cccc(S(=O)(=O)N3CCCC3)c2)cc1	3.3	2.2	68.9*	-5.8	0.9
CC(=O)NC1(C(F)(F)F)N=C(c2ccccc2)NC1=O (stereo not drawn)	2.0	3.4	22.6*	-0.9	-1.3
Cc1cc(C)cc(-n2nnc(C(=O)NCc3ccccc3)c2N)c1	3.3	-3.2	-1.2	3.9	-0.3
CCN(CC)C(=S)NC(=O)c1cccnc1	0.8	2.2	1.7	-0.1	2.3
COc1ccc(NCC(=O)Nc2cccc(S(=O)(=O)N3CCCC3)c2)cc1Cl	0.7	-2.2	25.9*	4.7	4.6
Oc1ccc(Cl)cc1N=Nc1ccccc1	1.2	1.6	5.3	4.4	-2.9
COc1ccc(CN(C(=O)c2cc(=O)c3ccccc3o2)C2CCS(=O)(=O)C2)cc1OC (stereo not drawn)	2.6	8.9	21.5*	-3.1	2.2
COc1cccc(C(=O)NCCS(=O)(=O)N2CCC(C)CC2)c1	-0.7	0.6	-0.5	0.7	-1.2
C[C@@]12CCC=C[C@H]1[C@H](c1ccc3ccccc3c1)N(Cc1ccccc1)C2=O	-3.8	-1.4	38.5*	1.6	-0.7
CCOc1ccccc1NC(=O)Nc1ccsc1C(=O)OC	5.3	-6.3	-0.8	-0.3	6.8
O=S(=O)(O)c1cc(O)c2c(O)c(N=Nc3cc(Cl)ccc3O)c(S(=O)(=O)O)cc2c1	nt	nt	nt	10.8*	nt
Nc1c(C(=O)NCc2ccco2)c2nc3ccccc3nc2n1CCc1ccc(F)cc1	1.9	-2.7	-1.8	15.4*	-1.1
Cn1c(SCC(=O)Nc2sccc2C#N)nnc1C1CC1	6.0	1.4	26.8*	0.6	0.8
SMILES	TCR CD3 inh	MBD2 DNA inh	UHRF1 binding	Rin1 Abl inh	LEDGF integ inh
COC1=CC(=Cc2c(N)n3nc(CC(=O)N4CCCCC4)sc3nc2=O)C=C(OC)C1=O	5.4	11.9	32.1*	-2.1	-0.4
CC(=O)c1cccc(NC(=O)COC(=O)Cc2ccc(Cl)cc2)c1	1.4	-0.8	0.0	1.8	-1.7
CC1=NOC(=O)/C1=C\c1ccc(-c2ccc(Cl)c(C(=O)O)c2)o1	-3.9	4.7	28.3*	1.8	7.0
COC1CCCN(C(=O)c2cccc(OC3CCN(S(C)(=O)=O)CC3)c2)C1 (stereo not drawn)	7.8	-2.0	0.1	-2.3	5.4
O=C(COC(=O)c1ccc(S(=O)(=O)N2CCOCC2)cc1)Nc1ccccc1OC(F)F	-5.6	2.9	-3.7	2.3	0.6
N#C/C(=C\c1ccc(O)cc1)C(=O)N1CCCC1	-2.9	8.4	21.4*	-4.7	-2.1
CCN(C(=O)COC(=O)c1ccccc1NCCO)c1cccc2ccccc12	4.9	4.5	91.0*	0.3	-1.7
O=C(CN1CCN(CC(=O)Nc2ccc(F)cc2)CC1)NCC1(N2CCOCC2)CCCCC1	-1.6	0.8	-0.8	1.2	-4.8
CCOC(=O)C1(Cc2cccc(OC)c2)CCN(C/C=C/c2ccccc2)CC1	-5.1	2.6	32.5*	0.3	-2.1
CN(C)S(=O)(=O)n1cc(/C=C(\NC(=O)c2ccccc2F)C(=O)N2CCCCC2)c2ccccc21	-0.2	1.6	23.7*	0.1	5.7
COc1ccc(-n2c(N)c(C(=O)NCc3ccco3)c3nc4ccccc4nc32)cc1OC	0.2	-1.3	47.0*	-3.6	3.8
COc1ccc(S[C@]2(C(=O)N(C)C)CC(=O)N(S(=O)(=O)c3ccc(F)cc3)[C@@H]2c2ccc(OC)cc2)cc1	nt	0.2	-1.1	nt	-2.2
O=C(NC(CC(=O)N1CCCC(C(F)(F)F)C1)c1ccccc1)c1ccccc1Cl (stereo not drawn)	9.8	5.0	-0.5	1.2	-2.9
O=C(CNC(=O)c1sc2ccccc2c1Cl)NC1CC1	5.4	-3.5	-4.3	0.8	-1.7
CC1(C2(O)CCCCC2)NCCc2ccccc21 (stereo not drawn)	-3.3	1.8	-1.0	-4.5	4.3
COc1ccc(C(=O)c2[nH]c(N)c(C(=O)c3c[nH]c4ccccc34)c2-c2ccc(OC)cc2)cc1	-0.7	-0.1	-6.1	nt	4.5
CC(C)(C)Cc1c(-c2ccccc2)nc2ccc(Cl)cn12	2.8	8.9	20.9*	-1.1	-3.9
Cc1ccc(-c2csc3nc4ccc(C(=O)NCCO)cc4c(=O)n23)cc1	8.0	-3.6	-2.3	-2.4	1.1
COc1ccccc1-c1ccc(SCc2cccc(F)c2)nn1	6.5	-5.6	57.6*	-5.0	-4.7
O=[N+]([O-])c1ccc2c(c1)ncn2CCc1ccccc1	-3.4	0.2	26.3*	1.2	-2.4
CCCCn1c(N)c(N(CCOC)C(=O)CSCc2ccccc2C)c(=O)[nH]c1=O	6.3	13.1	32.9*	2.8	7.3
COc1ccc(NC(C)=O)cc1NC(C)C(=O)Nc1cccc(S(=O)(=O)N2CCOCC2)c1 (stereo not drawn)	-0.5	-10.0	-0.7	-0.3	5.8
CCC(OC(=O)c1ccco1)C(=O)NCc1ccc2c(c1)OCO2 (stereo not drawn)	-4.1	-5.3	1.3	1.0	-3.9
COc1ccc(-c2nnc(N3CCC(C)CC3)c3ccccc23)cc1	0.5	1.5	0.1	0.9	-3.0
CCOC(=O)C1(Cc2cccc(OC)c2)CCN(C/C=C/c2ccc(OC)cc2)CC1	1.1	9.6	1.6	3.2	-0.1
